# Results taken from article PMC7862700, “An all-to-all approach to the identification of sequence-specific readers for epigenetic DNA modifications on cytosine”.
# Key:
# Assay in all cases: DAPPL (digital affinity profiling via proximity ligation, sequencing); 10 mM Tris-HCl pH 7.5, 50 mM NaCl, 1 mM DTT, 4% glycerol, room temperature, 30 min; GST-TFs on glutathione beads, 16-mer random dsDNA library, 0.1% formaldehyde crosslink after washing; high values mean tight binding
# FLI1 = biological target: T1, FLI1 (Homo sapiens, UniProt Q01543 1-452); details: protein: recombinant; tags: N-terminal GST; dsDNA, one strand shown
# T1 sequence: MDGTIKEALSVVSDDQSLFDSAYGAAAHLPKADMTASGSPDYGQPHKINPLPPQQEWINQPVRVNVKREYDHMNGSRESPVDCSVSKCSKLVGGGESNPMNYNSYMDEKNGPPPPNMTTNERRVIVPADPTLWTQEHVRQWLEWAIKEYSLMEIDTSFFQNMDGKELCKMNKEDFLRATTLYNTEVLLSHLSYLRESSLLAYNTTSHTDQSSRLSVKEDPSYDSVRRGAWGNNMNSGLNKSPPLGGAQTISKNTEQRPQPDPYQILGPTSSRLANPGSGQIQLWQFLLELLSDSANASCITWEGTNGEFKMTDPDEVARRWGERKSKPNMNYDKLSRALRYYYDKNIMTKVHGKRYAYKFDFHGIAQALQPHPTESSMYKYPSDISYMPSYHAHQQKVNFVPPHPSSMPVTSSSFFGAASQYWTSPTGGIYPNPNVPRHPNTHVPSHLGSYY
# Outline: (§1)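 Sequencing on an Illumina NextSeq500 followed washing, crosslinking with 0.1% formaldehyde, proximity ligation (BsaI/T4 ligase, 1 h, 37 °C) and PCR amplification of pools that had been incubated for 30 min at room temperature with 200 nmole of a random double-stranded 16-mer DNA library in Tris/NaCl/DTT/glycerol buffer. Each pool held DNA-barcoded human transcription factors, expressed in yeast as GST fusions and captured on glutathione beads, plus a tag-only sample. Binding signal is a hexamer's read frequency for a factor divided by its frequency in the tag-only sample.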
# ELK1 = biological target: T2, ELK1 (Homo sapiens, UniProt P19419 1-428); details: protein: recombinant; tags: N-terminal GST; dsDNA, one strand shown
# T2 sequence: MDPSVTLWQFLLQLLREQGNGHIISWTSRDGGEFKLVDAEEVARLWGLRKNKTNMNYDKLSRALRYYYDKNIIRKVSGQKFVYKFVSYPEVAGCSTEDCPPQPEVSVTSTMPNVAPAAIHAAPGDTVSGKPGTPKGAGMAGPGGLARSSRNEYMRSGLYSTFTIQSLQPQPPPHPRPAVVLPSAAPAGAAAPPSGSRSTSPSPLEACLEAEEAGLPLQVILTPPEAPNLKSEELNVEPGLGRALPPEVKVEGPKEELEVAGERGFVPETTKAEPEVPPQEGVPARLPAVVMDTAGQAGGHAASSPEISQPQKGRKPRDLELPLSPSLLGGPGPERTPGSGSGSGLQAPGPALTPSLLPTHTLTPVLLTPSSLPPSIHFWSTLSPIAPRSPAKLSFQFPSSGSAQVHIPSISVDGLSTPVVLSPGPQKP
# Outline: as §1
# GABPA = biological target: T3, GABPA (Homo sapiens, UniProt Q06546 1-454); details: protein: recombinant; tags: N-terminal GST; dsDNA, one strand shown
# T3 sequence: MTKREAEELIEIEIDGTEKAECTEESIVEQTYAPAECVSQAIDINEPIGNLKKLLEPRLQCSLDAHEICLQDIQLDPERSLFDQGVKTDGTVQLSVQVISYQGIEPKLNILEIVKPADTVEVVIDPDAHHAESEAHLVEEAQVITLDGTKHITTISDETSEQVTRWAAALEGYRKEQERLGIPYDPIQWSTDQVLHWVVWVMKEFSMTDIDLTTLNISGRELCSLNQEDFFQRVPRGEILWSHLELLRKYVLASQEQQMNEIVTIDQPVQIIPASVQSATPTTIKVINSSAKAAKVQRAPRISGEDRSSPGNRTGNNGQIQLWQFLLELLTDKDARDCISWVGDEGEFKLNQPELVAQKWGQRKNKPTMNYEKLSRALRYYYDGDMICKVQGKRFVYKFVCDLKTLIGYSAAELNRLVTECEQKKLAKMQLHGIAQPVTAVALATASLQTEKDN
# Outline: as §1
# ERG = biological target: T4, ERG (Homo sapiens, UniProt P11308 1-479); details: protein: recombinant; tags: N-terminal GST; dsDNA, one strand shown
# T4 sequence: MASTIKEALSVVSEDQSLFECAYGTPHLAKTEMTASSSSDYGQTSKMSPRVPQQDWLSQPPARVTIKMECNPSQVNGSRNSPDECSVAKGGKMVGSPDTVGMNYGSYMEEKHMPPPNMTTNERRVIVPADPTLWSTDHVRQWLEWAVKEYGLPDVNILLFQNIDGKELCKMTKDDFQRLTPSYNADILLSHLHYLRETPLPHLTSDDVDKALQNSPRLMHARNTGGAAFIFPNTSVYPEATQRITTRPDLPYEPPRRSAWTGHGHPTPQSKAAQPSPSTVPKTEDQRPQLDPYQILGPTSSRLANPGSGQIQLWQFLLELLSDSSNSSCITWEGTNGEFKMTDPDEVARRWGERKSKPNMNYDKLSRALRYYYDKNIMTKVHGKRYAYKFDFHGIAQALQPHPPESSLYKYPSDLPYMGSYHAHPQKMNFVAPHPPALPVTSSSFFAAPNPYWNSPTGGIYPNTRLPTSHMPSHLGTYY
# Outline: as §1
# ELF1 = ELF1 (Homo sapiens, UniProt P32519 1-619); details: protein: recombinant; tags: N-terminal GST; dsDNA, one strand shown
# Chain of ELF1 (P32519 whole entry): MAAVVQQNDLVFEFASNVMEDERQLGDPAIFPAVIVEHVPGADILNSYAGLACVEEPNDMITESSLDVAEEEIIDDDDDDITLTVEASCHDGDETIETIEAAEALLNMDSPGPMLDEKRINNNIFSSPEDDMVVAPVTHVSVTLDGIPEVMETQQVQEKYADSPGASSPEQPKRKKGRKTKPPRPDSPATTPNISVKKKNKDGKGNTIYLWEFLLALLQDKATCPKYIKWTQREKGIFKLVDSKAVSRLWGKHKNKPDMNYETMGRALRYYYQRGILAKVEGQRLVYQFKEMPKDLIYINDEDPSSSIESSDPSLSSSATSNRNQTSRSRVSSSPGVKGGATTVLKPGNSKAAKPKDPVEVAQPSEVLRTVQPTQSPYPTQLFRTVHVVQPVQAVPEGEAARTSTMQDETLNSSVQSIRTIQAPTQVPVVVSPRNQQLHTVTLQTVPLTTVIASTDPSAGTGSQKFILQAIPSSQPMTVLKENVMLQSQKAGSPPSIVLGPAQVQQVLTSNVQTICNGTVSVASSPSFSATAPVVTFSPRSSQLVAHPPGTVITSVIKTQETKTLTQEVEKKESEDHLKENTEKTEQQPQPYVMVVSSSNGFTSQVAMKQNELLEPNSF
# Outline: as §1
# EHF = biological target: T5, EHF (Homo sapiens, UniProt Q9NZC4 1-300); details: protein: recombinant; tags: N-terminal GST; dsDNA, one strand shown
# T5 sequence: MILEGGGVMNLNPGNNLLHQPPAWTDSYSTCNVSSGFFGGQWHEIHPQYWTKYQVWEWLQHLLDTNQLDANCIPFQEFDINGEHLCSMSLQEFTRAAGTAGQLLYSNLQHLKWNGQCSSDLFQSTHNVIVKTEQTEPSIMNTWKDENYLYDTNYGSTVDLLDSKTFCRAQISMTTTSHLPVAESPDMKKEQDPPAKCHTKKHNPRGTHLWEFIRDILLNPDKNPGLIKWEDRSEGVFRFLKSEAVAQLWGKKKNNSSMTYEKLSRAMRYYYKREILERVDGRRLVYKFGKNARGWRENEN
# Outline: as §1
# SPI1 = SPI1 (Homo sapiens, UniProt P17947 1-270); details: protein: recombinant; tags: N-terminal GST; dsDNA, one strand shown
# Outline: as §1
# SPIB = SPIB (Homo sapiens, UniProt Q01892 1-262); details: protein: recombinant; tags: N-terminal GST; dsDNA, one strand shown
# Chain of SPIB (Q01892 whole entry): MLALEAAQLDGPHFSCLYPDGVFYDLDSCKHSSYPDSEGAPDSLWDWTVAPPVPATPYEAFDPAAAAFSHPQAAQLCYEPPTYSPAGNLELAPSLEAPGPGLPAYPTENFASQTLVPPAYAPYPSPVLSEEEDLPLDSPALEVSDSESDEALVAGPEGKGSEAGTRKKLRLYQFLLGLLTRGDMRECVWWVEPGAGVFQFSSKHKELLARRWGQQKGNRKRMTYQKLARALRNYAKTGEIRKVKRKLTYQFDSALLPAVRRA
# Outline: as §1
# ELK3 = biological target: T6, ELK3 (Homo sapiens, UniProt P41970 1-407); details: protein: recombinant; tags: N-terminal GST; dsDNA, one strand shown
# T6 sequence: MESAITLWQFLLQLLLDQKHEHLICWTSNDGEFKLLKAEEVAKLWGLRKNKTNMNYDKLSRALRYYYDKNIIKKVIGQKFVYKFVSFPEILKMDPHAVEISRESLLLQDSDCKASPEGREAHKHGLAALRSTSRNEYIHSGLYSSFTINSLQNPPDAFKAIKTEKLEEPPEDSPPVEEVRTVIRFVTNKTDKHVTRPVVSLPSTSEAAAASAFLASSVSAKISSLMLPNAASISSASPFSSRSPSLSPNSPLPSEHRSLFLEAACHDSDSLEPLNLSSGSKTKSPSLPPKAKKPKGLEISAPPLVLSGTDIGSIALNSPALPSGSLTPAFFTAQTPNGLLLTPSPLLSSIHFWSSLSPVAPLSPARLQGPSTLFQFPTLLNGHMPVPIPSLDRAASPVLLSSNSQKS
# Outline: as §1
# FEV = biological target: T7, FEV (Homo sapiens, UniProt Q99581 1-238); details: protein: recombinant; tags: N-terminal GST; dsDNA, one strand shown
# T7 sequence: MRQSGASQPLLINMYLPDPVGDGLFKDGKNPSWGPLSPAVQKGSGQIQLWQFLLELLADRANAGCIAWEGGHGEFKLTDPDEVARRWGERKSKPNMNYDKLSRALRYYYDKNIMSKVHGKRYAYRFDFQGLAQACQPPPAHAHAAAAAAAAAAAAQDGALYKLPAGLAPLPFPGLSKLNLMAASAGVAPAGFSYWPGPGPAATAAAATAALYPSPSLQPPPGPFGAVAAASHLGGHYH
# Outline: as §1
# ETV5 = ETV5 (Homo sapiens, UniProt P41161 1-510); details: protein: recombinant; tags: N-terminal GST; dsDNA, one strand shown
# Chain of ETV5 (P41161 whole entry): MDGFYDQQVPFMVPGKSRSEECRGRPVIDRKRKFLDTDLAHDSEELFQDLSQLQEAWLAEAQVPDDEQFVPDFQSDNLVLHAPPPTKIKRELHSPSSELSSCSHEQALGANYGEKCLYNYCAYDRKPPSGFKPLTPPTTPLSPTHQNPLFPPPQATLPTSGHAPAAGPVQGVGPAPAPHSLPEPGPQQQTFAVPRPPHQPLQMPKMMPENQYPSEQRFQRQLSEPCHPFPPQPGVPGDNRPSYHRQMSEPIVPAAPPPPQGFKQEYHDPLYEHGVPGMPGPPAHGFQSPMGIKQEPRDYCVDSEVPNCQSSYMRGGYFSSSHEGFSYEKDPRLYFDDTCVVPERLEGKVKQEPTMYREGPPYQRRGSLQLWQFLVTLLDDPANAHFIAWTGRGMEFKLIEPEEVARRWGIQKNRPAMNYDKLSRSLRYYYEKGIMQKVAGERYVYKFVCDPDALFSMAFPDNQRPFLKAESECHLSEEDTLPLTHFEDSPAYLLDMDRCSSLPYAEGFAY
# Outline: as §1
# HSF1 = HSF1 (Homo sapiens, UniProt Q00613 1-529); details: protein: recombinant; tags: N-terminal GST; chain copies: 3; dsDNA, one strand shown
# Chain of HSF1 (Q00613 whole entry): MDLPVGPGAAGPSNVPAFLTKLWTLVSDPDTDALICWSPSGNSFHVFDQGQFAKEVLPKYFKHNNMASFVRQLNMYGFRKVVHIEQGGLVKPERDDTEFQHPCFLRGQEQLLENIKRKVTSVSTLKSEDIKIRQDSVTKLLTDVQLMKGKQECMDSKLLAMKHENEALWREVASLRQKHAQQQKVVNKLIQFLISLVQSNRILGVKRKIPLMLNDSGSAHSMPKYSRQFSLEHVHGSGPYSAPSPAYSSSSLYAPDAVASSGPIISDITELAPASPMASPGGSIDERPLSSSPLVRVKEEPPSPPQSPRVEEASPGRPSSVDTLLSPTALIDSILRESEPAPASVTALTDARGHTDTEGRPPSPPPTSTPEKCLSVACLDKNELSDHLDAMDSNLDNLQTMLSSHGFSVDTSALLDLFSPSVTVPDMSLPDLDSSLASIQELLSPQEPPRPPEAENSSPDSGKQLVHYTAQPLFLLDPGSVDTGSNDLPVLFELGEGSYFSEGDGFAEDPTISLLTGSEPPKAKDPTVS
# Outline: as §1
# SPIC = biological target: T8, SPIC (Homo sapiens, UniProt Q8N5J4 1-248); details: protein: recombinant; tags: N-terminal GST; dsDNA, one strand shown
# T8 sequence: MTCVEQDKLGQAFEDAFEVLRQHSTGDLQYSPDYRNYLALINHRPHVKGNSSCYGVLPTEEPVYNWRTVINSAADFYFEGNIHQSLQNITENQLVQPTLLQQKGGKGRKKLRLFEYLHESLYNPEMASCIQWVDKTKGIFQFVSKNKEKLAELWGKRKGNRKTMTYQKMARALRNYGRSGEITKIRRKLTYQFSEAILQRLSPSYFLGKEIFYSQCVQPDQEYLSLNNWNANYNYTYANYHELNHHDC
# Outline: as §1
# ELF4 = ELF4 (Homo sapiens, UniProt Q99607 1-663); details: protein: recombinant; tags: N-terminal GST; dsDNA, one strand shown
# Chain of ELF4 (Q99607 whole entry): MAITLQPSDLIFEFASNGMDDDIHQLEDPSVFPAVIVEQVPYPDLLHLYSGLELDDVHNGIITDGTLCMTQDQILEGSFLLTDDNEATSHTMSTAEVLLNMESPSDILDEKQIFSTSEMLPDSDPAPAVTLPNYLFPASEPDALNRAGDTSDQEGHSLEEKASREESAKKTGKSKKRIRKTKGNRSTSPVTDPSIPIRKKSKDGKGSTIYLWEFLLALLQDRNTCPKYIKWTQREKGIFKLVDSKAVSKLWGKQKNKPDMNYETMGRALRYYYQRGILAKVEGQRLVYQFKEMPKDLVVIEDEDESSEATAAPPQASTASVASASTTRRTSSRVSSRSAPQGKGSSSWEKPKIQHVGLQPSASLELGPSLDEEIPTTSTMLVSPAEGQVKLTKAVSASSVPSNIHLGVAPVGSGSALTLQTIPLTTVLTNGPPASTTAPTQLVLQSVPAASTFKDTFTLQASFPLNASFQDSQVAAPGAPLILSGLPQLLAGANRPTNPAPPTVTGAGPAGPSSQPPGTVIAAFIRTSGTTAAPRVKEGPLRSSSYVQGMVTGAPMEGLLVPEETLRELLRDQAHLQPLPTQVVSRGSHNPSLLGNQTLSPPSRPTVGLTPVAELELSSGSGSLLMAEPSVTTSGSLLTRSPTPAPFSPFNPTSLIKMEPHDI
# Outline: as §1
# ELK4 = biological target: T9, ELK4 (Homo sapiens, UniProt P28324-2 1-405); details: protein: recombinant; tags: N-terminal GST; dsDNA, one strand shown
# T9 sequence: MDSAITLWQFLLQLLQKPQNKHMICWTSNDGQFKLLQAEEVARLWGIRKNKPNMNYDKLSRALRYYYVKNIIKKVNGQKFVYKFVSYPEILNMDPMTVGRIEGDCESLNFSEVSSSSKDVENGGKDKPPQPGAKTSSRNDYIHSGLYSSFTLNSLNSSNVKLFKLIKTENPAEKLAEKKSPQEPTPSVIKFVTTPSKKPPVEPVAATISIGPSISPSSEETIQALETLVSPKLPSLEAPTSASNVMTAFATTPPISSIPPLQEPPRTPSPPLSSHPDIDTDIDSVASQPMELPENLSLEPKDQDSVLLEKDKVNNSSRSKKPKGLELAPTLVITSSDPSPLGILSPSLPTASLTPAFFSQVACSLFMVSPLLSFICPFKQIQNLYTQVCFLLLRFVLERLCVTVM
# Outline: as §1
# ETV2 = biological target: T10, ETV2 (Homo sapiens, UniProt O00321 1-342); details: protein: recombinant; tags: N-terminal GST; dsDNA, one strand shown
# T10 sequence: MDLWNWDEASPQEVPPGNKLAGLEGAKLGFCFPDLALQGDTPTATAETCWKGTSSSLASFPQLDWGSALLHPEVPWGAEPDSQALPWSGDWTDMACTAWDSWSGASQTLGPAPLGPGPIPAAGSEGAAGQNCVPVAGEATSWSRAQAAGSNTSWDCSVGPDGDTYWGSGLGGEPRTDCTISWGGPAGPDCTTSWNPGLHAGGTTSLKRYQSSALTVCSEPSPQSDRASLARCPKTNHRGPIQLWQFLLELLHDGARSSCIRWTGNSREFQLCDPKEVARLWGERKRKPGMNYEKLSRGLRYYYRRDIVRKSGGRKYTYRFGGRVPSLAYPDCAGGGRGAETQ
# Outline: as §1
# ELF3 = biological target: T11, ELF3 (Homo sapiens, UniProt P78545 1-371); details: protein: recombinant; tags: N-terminal GST; dsDNA, one strand shown
# T11 sequence: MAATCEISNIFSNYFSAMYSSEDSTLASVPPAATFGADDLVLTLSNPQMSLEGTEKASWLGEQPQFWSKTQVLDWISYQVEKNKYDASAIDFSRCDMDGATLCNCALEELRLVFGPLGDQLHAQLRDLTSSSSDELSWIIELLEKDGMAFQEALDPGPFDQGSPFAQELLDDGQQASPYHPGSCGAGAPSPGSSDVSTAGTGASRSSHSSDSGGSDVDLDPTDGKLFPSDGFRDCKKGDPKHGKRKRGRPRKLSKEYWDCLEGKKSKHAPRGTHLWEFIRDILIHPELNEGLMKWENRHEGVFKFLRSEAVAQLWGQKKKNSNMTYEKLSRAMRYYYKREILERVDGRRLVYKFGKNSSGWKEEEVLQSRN
# Outline: as §1
# CRX = CRX (Homo sapiens, UniProt O43186 1-299); details: protein: recombinant; tags: N-terminal GST; dsDNA, one strand shown
# Chain of CRX (O43186 whole entry): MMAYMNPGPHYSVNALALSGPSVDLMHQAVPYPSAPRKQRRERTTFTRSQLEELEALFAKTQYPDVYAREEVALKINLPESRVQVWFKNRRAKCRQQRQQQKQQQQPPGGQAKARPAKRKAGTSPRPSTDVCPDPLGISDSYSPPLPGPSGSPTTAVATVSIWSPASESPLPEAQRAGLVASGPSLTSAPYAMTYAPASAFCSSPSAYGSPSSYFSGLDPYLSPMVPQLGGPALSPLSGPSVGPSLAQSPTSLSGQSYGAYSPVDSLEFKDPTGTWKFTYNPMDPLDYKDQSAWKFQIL
# Outline: as §1
# ETV1 = ETV1 (Homo sapiens, UniProt P50549 1-477); details: protein: recombinant; tags: N-terminal GST; dsDNA, one strand shown
# Chain of ETV1 (P50549 whole entry): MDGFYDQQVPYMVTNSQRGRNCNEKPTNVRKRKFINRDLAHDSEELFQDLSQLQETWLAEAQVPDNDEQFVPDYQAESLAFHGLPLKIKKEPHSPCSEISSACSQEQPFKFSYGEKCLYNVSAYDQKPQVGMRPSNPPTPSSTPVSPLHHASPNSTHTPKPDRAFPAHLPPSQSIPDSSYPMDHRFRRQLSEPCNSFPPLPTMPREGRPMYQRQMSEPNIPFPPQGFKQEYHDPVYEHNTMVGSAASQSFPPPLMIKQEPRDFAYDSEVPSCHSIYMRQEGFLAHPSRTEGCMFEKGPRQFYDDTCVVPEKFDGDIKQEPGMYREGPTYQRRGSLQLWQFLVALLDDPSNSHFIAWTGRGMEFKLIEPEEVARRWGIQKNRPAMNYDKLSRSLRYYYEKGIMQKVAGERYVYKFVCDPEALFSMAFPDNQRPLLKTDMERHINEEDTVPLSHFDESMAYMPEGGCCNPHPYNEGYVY
# Outline: as §1
sequence,measurement,setting,value
AATGCT,binding signal,FLI1,"1.16 fold enrichment (6-mer frequency, TF over GST control)"
same,binding signal,ELK1,"1.17 fold enrichment (6-mer frequency, TF over GST control)"
same,binding signal,GABPA,"1.14 fold enrichment (6-mer frequency, TF over GST control)"
same,binding signal,ERG,"1.16 fold enrichment (6-mer frequency, TF over GST control)"
same,binding signal,ELF1,"1.16 fold enrichment (6-mer frequency, TF over GST control)"
same,binding signal,EHF,"1.14 fold enrichment (6-mer frequency, TF over GST control)"
same,binding signal,SPI1,"1.12 fold enrichment (6-mer frequency, TF over GST control)"
same,binding signal,SPIB,"1.16 fold enrichment (6-mer frequency, TF over GST control)"
same,binding signal,ELK3,"1.12 fold enrichment (6-mer frequency, TF over GST control)"
same,binding signal,FEV,"1.2 fold enrichment (6-mer frequency, TF over GST control)"
same,binding signal,ETV5,"1.27 fold enrichment (6-mer frequency, TF over GST control)"
same,binding signal,HSF1,"1.29 fold enrichment (6-mer frequency, TF over GST control)"
same,binding signal,SPIC,"1.24 fold enrichment (6-mer frequency, TF over GST control)"
same,binding signal,ELF4,"1.25 fold enrichment (6-mer frequency, TF over GST control)"
same,binding signal,ELK4,"1.3 fold enrichment (6-mer frequency, TF over GST control)"
same,binding signal,ETV2,"1.3 fold enrichment (6-mer frequency, TF over GST control)"
same,binding signal,ELF3,"1.21 fold enrichment (6-mer frequency, TF over GST control)"
same,binding signal,CRX,"1.26 fold enrichment (6-mer frequency, TF over GST control)"
same,binding signal,ETV1,"1.24 fold enrichment (6-mer frequency, TF over GST control)"
